Test results from PubChem BioAssay AID504465 (National Center for Advancing Translational Sciences (NCATS), 2011).
Out of some 2,100 compounds screened, about 210 (10%) were called active. Not shown: some 53% with an inconclusive outcome. Calls come from the whole dose curve; as a rule, active = well fitted inhibition curve with a large enough effect; inconclusive = small, poorly fitted or top-dose-only effect, or effect the other way; inactive = no such curve, though single readings can be large or run the other way. This is one part of the list.

test: IN Cell qHTS Assay for Inhibitors of the mTORC1 Signaling Pathway in MEF (Tsc2-/-, p53-/-) Cells: Sytravon; conditions: phospho-rpS6 immunofluorescence, 24 h; series mostly up to 38.3 µM; activity, negative = inhibition: at the top concentration; note: nearly all actives have a fitted effect of over 60% in size
Summary of the method: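 Immunofluorescence of rpS6 phosphorylation (Ser235/236) in mouse embryonic fibroblasts lacking Tsc2 and p53, after 24 h compound exposure; Hoechst-normalized signal imaged, each well scored as % active cells relative to rapamycin (7.5 nM) and DMSO controls.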
Potency is the fitted concentration of half-maximal effect.

activity, negative = inhibition, inactive:
CCCCNC(=O)c1ccc2c(c1)N=C(CC)c1ccccc1S2 29.1%
COc1ccc(Nc2cc(C)nc3c(C)c(C)ccc23)cc1 0%
Cc1ccc2nc3c(cc(C(=O)NC4CCCCC4)c(=N)n3C(C)C)c(=O)n2c1 -26.3%
Cc1ccc(NC(=O)c2c(C)oc3ccc(O)c(CN4CCCCCC4)c23)cc1 -9.84%
Cc1ccc(-c2cnc(NCc3ccc(C(F)(F)F)cc3)n2C)cc1 -41.9%
CC1CCn2c(nc3cc(C(=O)NCc4ccccc4)ccc32)C1 (configuration not stated) 4.17%
COc1ccc(CCNC(=O)c2cc3n(n2)CCCN(Cc2ccc(C)cc2)C3=O)cc1OC -1.23%
CCc1c(C)nc2nncn2c1NCc1ccc(Cl)cc1 -7.07%
O=C(Cn1cc(S(=O)(=O)Cc2cccc(Cl)c2)c2ccccc21)Nc1ccccc1C(F)(F)F -19.7%
COc1ccc(/C=C/c2nc(C#N)c(NC3CCCCC3)o2)cc1OC -11.3%
COc1cccc(C2=CC(c3cc(Br)ccc3F)n3nnnc3N2)c1 (configuration not stated) 0%
O=C1c2[nH]nc(-c3ccccc3O)c2C(c2ccc(Cl)cc2)N1Cc1ccco1 (configuration not stated) -21.5%
CCOC(=O)c1c(NC(=O)c2ccc(S(=O)(=O)N3CCC(C)CC3)cc2)sc2c1CCN(C(C)C)C2 6.25%
O=c1c2ccccc2n(Cc2c(F)cccc2Cl)c(=O)n1Cc1ccccc1 15.6%
Cc1ccccc1Oc1nc2ccccn2c(=O)c1/C=C(\C#N)c1nc2ccccc2[nH]1 10.8%
Oc1cccc(Nc2nc(-c3ccccc3)nc3ccccc23)c1 14.6%
CCC1=Nc2cc(C(=O)NC3CCCC3)ccc2Sc2ccc(Cl)cc21 -14.2%
COc1ccccc1Oc1nc2c(C)cccn2c(=O)c1/C=C(\C#N)c1nc2ccccc2[nH]1 21%
CCCN1CCN(c2ncnc3sc(C(=O)Nc4ccc(OC(F)(F)F)cc4)c(C)c23)CC1 -14.8%
CCCN1C(=O)C(O)(CC(=O)c2ccc(C(C)C)cc2)c2ccccc21 (configuration not stated) -15.2%
Cc1c(C(=O)Nc2cccc(F)c2)oc2c1-c1nn(Cc3c(F)cccc3Cl)cc1CC2 -85.4%
COc1ccc(NC(=O)c2sc3nc(-c4ccc(OC)cc4)cc(C(F)(F)F)c3c2N)cc1 15.3%
Cc1ccc(-c2nn3c(=O)cc(CN4CCN(C(=O)Nc5cc(Cl)ccc5C)CC4)nc3s2)cc1 -27.1%
CCC(C(=O)Nc1cc(-c2nc3cccnc3s2)ccc1C)c1ccccc1 (configuration not stated) -14.5%
Cc1ccc(-n2cnc3cc(C(=O)NCCC4=CCCCC4)ccc32)cc1Cl 6.25%
Cc1ccc(S(=O)(=O)C2(C(=O)Nc3ccc(C(C)C)cc3)CC2)cc1 23.2%
CSc1cccc(NC(=O)Cn2cnc(S(=O)(=O)N3CCCC3)c2)c1 0.892%
CSc1ncc(Cl)c(C(=O)N(C)c2ccccc2)n1 -7.39%
COc1ccc(C2c3c(-c4ccccc4O)n[nH]c3C(=O)N2CCc2ccccc2)cc1 (configuration not stated) -21.4%
O=C(NCc1ccccc1Cl)c1cnc(N2CCCCC2)c2ccccc12 -24.1%
O=C(NCc1ccccc1Cl)C1CCCN(c2nc3ccccc3n3cccc23)C1 (configuration not stated) -2.13%
COc1ccccc1CNC(=O)C(=O)NCC(c1cccnc1)N1CCN(c2ccc(F)cc2)CC1 (configuration not stated) -26.1%
Cn1nnnc1SCCCNCc1cccc(OCc2ccccc2Cl)c1 -25.9%
CCN1CCc2c(sc(NC(=O)c3ccc(S(=O)(=O)N4CCCC(C)C4)cc3)c2C(=O)OC)C1 (configuration not stated) 6.25%
O=C(Nc1ccc(F)c(F)c1)c1cc(S(=O)(=O)N2CCc3ccccc32)ccc1F 6.25%
O=C(Nc1ccc(Br)cc1)c1cc(S(=O)(=O)NC2CCCC2)ccc1F 6.25%
CCOC(=O)c1ccccc1Nc1cc(C)nc2nc(-c3ccco3)nn12 -9.33%

Potency, active:
Cc1ccc(-c2nnc(Nc3cccc(Cl)c3)c3ccccc23)cc1S(=O)(=O)N1CCN(C)CC1 9.27 µM
Brc1ccc(Nc2c3c(nc4nncn24)CCC3)cc1 10.4 µM
CCOc1ccccc1NC(=O)Cn1c(=O)n(CCC(=O)NCc2ccc3c(c2)OCO3)c(=O)c2ccccc21 4.65 µM
CCc1ccc(C(=O)c2cnc3ccc(F)cc3c2S(=O)(=O)c2ccccc2)cc1 4.65 µM
COc1ccc(NC(=O)c2ccc3c(c2)c(C)c(C)n3Cc2ccc(F)cc2)cc1 10.4 µM
Cc1ccc2[nH]c(=O)c3cc(C(=O)NCCCN4CCC(C)CC4)sc3c2c1 5.85 µM
Cc1ccc(NC(=O)c2nc(S(=O)(=O)Cc3cccc(C)c3)ncc2Cl)cc1 6.56 µM
COc1ccc(-c2nc(CN3CCC(C(=O)NCCCN4CCN(c5ccccc5F)CC4)CC3)c(C)o2)cc1OC 13.1 µM
Cc1ccc(OCC(=O)Nc2ccc3nc(Nc4cccc(Cl)c4)cc(C)c3c2)cc1 14.7 µM
CCS(=O)(=O)c1oc(-c2ccc(F)cc2)nc1S(=O)(=O)c1ccccc1 0.208 µM
